p53ts 32C tox – p53ts cell cytotoxicity, permissive temperature; H1299-p53A138V at 32C, ATP luminescence viability, 24 h; Potency, µM (top dose mostly 46.1 µM), most hits filed as cytotoxic; hit rate 0.93% among 130,000; AID 924; further: nearly all actives have a fitted effect of over 55% in size
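Cells: H1299 p53ts (A138V), 600/well, pre-incubated 16–30 h at 37C. Cpd up to 46 uM, 24 h, 32C. Readout: ATPlite luminescence, 20 min RT. Normalization: DMSO vs tamoxifen 100 uM. AC50 by Hill equation.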
p53ts 39C tox – kills p53ts cells at the nonpermissive temperature | H1299-p53A138V viability at 39C, ATP luminescence, 24 h | Potency, µM (doses to about 46.1 µM), actives largely listed as cytotoxic | hit rate 1.5% among 130,000; further: nearly all actives have a fitted effect of over 55% in size
IkB sig inh – inhibitors of IkB signaling in ABC-DLBCL cells. AID 445. hit rate 0.04% among 110,000. ABC-DLBCL IkBa-CBG/CBR dual luciferase ratio, 4 h; response scale: scaled: untreated 0%, proteasome inhibitor 100%. Potency, µM (highest dose often 57.1 µM); active means well fitted curve in the direction sought with a large enough effect in the signal ratio, not every such curve was filed as active; inconclusive means small, poorly fitted or top-dose-only effect, or a change in a side signal; the % refers to the signal ratio;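 further: the direction sought is a rising ratio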
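Curves were fitted separately to fusion (green), unfused (red) and ratio luminescence, then classed by r2, magnitude and activity. Cells: OCI-Ly3, 4 h compound plus doxycycline at 37C; 10 uM MG-132 defined full response.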
Imprint erasure – genomic imprint erasure induction | mouse ES Peg3-LacZ reporter, beta-gal luminescence, 40 h | Potency, µM (series often up to 60.7 µM), usual class: activators | hit rate 0.02% among 110,000
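Each well holds 300 Peg3LacZ-Neo (maternal) female ES cells incubated 40 h at 37C, 5% CO2. LacZ is measured by BetaGlo luminescence, with AC50 and maximum efficacy derived from dose-response curves.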
Hits are given with their value; - = inactive; ? = inconclusive; . = no result shown; [ ] = remark or other dose. Hits are enriched below; roughly 1.8% of the tested compounds scored in any of these assays. Unless noted, the call rests on the fitted dose curve; in most records, active means well fitted curve in the direction sought with a large enough effect; inconclusive means small, poorly fitted or top-dose-only effect, or another doubt; inactive means no such curve, though single readings can be large; an effect the other way counts as inactive or inconclusive.

SMILES	p53ts 32C tox	p53ts 39C tox	IkB sig inh	Imprint erasure
O=C(CSc1nc2ccccc2nc1Cc1ccc(F)cc1)Nc1ccc2c(c1)OCO2	-	-	-	-[10.9 µM]
CCc1ccc2oc(-c3cc(NC(=O)c4cccs4)ccc3Cl)nc2c1	-	-	?	-[10.9 µM]
O=C(Cc1cc(=O)[nH]c(=O)[nH]1)N1CCC(Cc2ccccc2)CC1	10µM	?	-	-
Cc1ccc(NC(=O)C2CCN(c3nnc(C)c4c(C)n(-c5ccccc5)nc34)CC2)cc1Cl	-	-	?	-[10.9 µM]
O=c1oc2cc(N=Cc3ccc4c(c3)OCO4)ccc2c2ccccc12	-[9.22 µM]	-[9.22 µM]	-[11.4 µM]	-[10.9 µM]
CCOc1ccc(C(=O)Nc2ccc3c(c2)OCCO3)cc1Br	?	10µM	?	-[10.9 µM]
CN1C=CC(=C2C(=O)c3ccccc3C2=O)C=C1	13µM	10µM	-	-
CCS(=O)(=O)c1ncc(Cl)c(C(=O)N(Cc2ccccc2)c2ccc(OC)cc2)n1	20µM	5.01µM	?	-[10.9 µM]
COc1ccccc1-c1cc(C(=O)Nc2c(C)nn(Cc3ccc(Cl)cc3)c2C)no1	?	12.6µM	?	-[10.9 µM]
O=S(=O)(O)c1cc(O)c2c(N=Cc3ccccc3O)cc(S(=O)(=O)O)cc2c1	-[9.22 µM]	-[9.22 µM]	-[11.4 µM]	-[10.9 µM]
Cc1ccc2nc(-c3cccnc3)c(Nc3ccc(C(C)C)cc3)n2c1	-	-	-	-[10.9 µM]
CCN(CC)c1ccc(NC(=O)Nc2cccc(C(C)=O)c2)cc1	13µM	13µM	?	-
S=c1nc[nH]c2nc[nH]c12	?	7.9µM	.	-
O=S(=O)(Nc1ccc(F)c(Cl)c1)c1ccc(Br)s1	-	-	?	-[10.9 µM]
Cc1ccccc1NC(=O)Nc1ccc2nc(N3CCN(C)CC3)cc(C)c2c1	-	-	?	-[10.9 µM]
CN(C)c1ccc2nc3ccc(=[N+](C)C)cc-3sc2c1	-[1.84 µM]	3.2µM	-	-
COc1ccc2cc(C(=O)CCC(=O)O)ccc2c1	-[9.22 µM]	-[9.22 µM]	-[11.4 µM]	-[10.9 µM]
COc1ccccc1C(=O)Nc1ccc2c(c1)OCCO2	15.8µM	15.8µM	-	.
COc1cc2oc(-c3ccccc3)cc(=O)c2cc1O	?	7.9µM	?	-
O=c1/c(=C\c2ccc3c(c2)OCO3)sc2n1CCCN=2	12.6µM	12.6µM	?	-
O=C(NC1=NCCS1)c1csc2ccccc12	13µM	?	.	.
Cc1ccc2nc(-c3ccc(SCC(=O)O)nc3)[nH]c2c1	-	-	-	-
CCC(C(=O)NC1CCCCC1)n1c(SCc2cccc(F)c2)nc2ccncc21 (stereo not drawn)	-	-	?	-[10.9 µM]
COc1ccc(/C=N\n2nnc3ccccc32)cc1	13µM	10µM	?	-
Cc1cccc(N2CCN(C(=O)Cn3c(=O)c4cccn4c4ccc(F)cc43)CC2)c1C	-	-	?	-[10.9 µM]
SMILES	p53ts 32C tox	p53ts 39C tox	IkB sig inh	Imprint erasure
CCOc1ccccc1NC(=O)c1cc(S(=O)(=O)N2CCOCC2)cn1C	-	-	-	-[10.9 µM]
Cc1ccc(S(=O)(=O)Nc2cc3c(C(=O)OCc4ccccc4)c(C)oc3c3ccccc23)cc1	-	-	?	-[10.9 µM]
C/C(=N\NC(=O)c1ccncc1)c1ccc2ccccc2c1O	?	2µM	-[11.4 µM]	-[10.9 µM]
CCc1ccc2oc(-c3cc(N)ccc3Cl)nc2c1	?	10µM	?	-
COc1cccc(NC(=O)C(Cc2ccccc2)N2Cc3ccccc3C2=O)c1 (stereo not drawn)	-	.	.	.
Cc1ccc(NC(=O)CSc2nnc(-c3cc4occc4n3C)n2-c2ccccc2C)c(C)c1	-	.	.	.
c1ccc(-c2cccc(N3CC4(CCNCC4)C3)c2)cc1	-	?	-[11.4 µM]	.
Cc1oc2ccc(O)c(CN3CCCCCC3)c2c1C(=O)Nc1cccc(C(F)(F)F)c1	-	15.8µM	-	-[10.9 µM]
Cc1nc(-c2cccc(NC(=O)Nc3ccc([N+](=O)[O-])cc3)c2)no1	-	?	?	-[10.9 µM]
Cc1nn(-c2ccccc2Cl)c(Cl)c1/C=N/Nc1cccc(C(=O)O)c1	11µM	11µM	.	.
COc1ccc(Cn2c(=O)c3ccccc3n3c(-c4cccc(OC)c4OC)nnc23)cc1	-	-	-	-[10.9 µM]
COc1ccc(/C=N/n2cc(-c3ccccc3)nc2N)cc1	-	-	?	-
